Source: PubChem BioAssay
HEK293 viab: cell viability loss counter-screen; Potency, µM (titrated, usually from 57.1 µM), for inactives: top-dose activity change, negative = cytotoxicity, actives largely listed as cytotoxic; HEK-293-SNCA-luc viability, GF-AFC fluorescence, 24 h; 150,000 compounds, 0.12% hits;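 further: 0% = DMSO-treated cells and -100% = medium-only wells without cells; nearly all actives have a fitted effect of over 30% in size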
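Cytotoxicity counterscreen: after 24 h compound treatment of genome-edited SNCA-luciferase HEK-293 cells, live-cell protease substrate GF-AFC read by fluorescence after 30 min; activity scaled between DMSO (0%) and medium-only (-100%), curves Hill-fitted.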
3T3 cytotox: kills NIH 3T3 cells | Potency, µM (series often up to 96.7 µM), for inactives: top-dose activity change, negative = cytotoxicity, actives largely listed as inhibitors | NIH 3T3 viability, CellTiter-Glo ATP luminescence, 48-72 h | 94,000 compounds, 4.3% hits; further: nearly all actives have a fitted effect of over 55% in size
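Cells were seeded at 400 per well, treated with pin-transferred compound, and kept 48 or 72 hr at 37 °C before CellTiter-Glo addition and luminescence imaging of cellular ATP.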
SNCA expr inh: inhibitors of alpha-synuclein (SNCA) gene expression | 140,000 compounds, 0.17% hits | Potency, µM (highest dose often 57.2 µM), inactives show at the top dose activity change, negative = inhibition, actives largely listed as inhibitors | HEK-293 SNCA-luciferase knock-in, luminescence, 24 h;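 further: plate controls were DMSO cells for no effect and cell-free wells for full effect; nearly all actives have a fitted effect of over 45% in size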
HEK cytotox: cytotoxic compounds in HEK 293 cells. Potency, µM (titrated, usually from 115 µM), for the others: at the top dose activity change, negative = cytotoxicity, actives largely listed as inhibitors. HEK 293 viability, ATP luminescence (CellTiter-Glo), 48-72 h. 94,000 compounds, 6.6% hits; further: nearly all actives have a fitted effect of over 60% in size
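Pintool-delivered compounds were incubated with HEK 293 cells (250 cells/well) at 37 degree Celsius for 48 or 72 hr. ATP-dependent luminescence (CellTiter-Glo) then reported remaining viable cells.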
FLuc inh: Photinus pyralis luciferase inhibition. P08659. purified P. pyralis luciferase, luminescence, biochemical. Potency, µM (doses to about 115 µM), hits mostly inhibitors. 76,000 compounds, 2.5% hits; further: nearly all actives have a fitted effect of over 65% in size
Target sequence (P08659 whole entry, looked up): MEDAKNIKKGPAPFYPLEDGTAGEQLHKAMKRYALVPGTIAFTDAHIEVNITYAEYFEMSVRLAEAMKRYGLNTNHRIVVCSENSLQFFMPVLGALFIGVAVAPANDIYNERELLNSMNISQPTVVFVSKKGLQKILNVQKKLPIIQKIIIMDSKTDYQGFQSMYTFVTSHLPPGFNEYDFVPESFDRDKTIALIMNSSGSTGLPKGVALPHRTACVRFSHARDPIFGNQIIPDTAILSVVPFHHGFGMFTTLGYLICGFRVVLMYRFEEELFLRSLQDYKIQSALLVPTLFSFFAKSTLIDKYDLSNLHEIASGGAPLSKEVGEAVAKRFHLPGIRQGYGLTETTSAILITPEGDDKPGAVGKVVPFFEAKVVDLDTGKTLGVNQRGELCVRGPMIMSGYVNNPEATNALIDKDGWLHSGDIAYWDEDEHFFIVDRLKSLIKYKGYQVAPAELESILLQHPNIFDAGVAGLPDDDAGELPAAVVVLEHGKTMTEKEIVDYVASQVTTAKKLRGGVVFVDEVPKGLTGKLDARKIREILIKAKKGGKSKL
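Inhibitors were tested against purified firefly luciferase in a biochemical, low-substrate format (both substrates at 10uM) and luminescence measured with a CCD imager.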
NPR1 antag: antagonists of human natriuretic peptide receptor Npr1; P16066; HEK293 hNpr1 GloSensor cGMP, ANP-stimulated luminescence; Potency, µM (series often up to 46.3 µM), without a hit: top-dose activity change, negative = inhibition, most hits filed as inhibitors; 76,000 compounds, 1.6% hits; AID 1347048; calls by dose curve; further: nearly all actives have a fitted effect of over 60% in size
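HEK293 cells stably expressing human Npr1 and cGMP GloSensor pGS-40F, loaded 2 h with 2% GloSensor reagent, given compound 30 min at room temperature. Luminescence read before and 20 min after 0.1 nM hNppA.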
Numbers without * were called inactive; i = inactive; ? = inconclusive; . = no result shown; ! = not confirmed by another sample; [ ] = remark or other dose. Shown are actives, neighbours in structure and some others; about 7.4% of the full set was active somewhere. Unless noted, the call rests on the fitted dose curve; in most records, active means well fitted curve in the direction sought with a large enough effect; inconclusive means small, poorly fitted or top-dose-only effect, or another doubt; inactive means no such curve, though single readings can be large; an effect the other way counts as inactive or inconclusive. Unless noted, on the % scale 0 is the no-effect control and ±100 the full control effect; potency means the concentration at half of the fitted maximal effect.

SMILES | HEK293 viab | 3T3 cytotox | SNCA expr inh | HEK cytotox | FLuc inh | NPR1 antag
COc1ccc(F)cc1-c1ccc(CN2CCCCC2C(=O)NCC(F)F)cc1 (stereo not given) | . | ? | . | 35µM* | . | .
O=C(O)Cn1ccc2cc(OCc3cccc(-c4ccc(F)c(Cl)c4)c3)cnc21 | 3%[87.6 µM] | -15%[138 µM] | 10%[87.6 µM] | ? | i | 1%[70.6 µM]
CCOC(=O)Cc1csc(NC(=O)Cn2nc3c(cc2=O)CCCC3)n1 | -8% | i | -2% | 10% | i | 1%
O=C(c1cccs1)N1CCCn2cc(-c3ccccc3F)nc21 | -21% | -6% | 72% | ? | 22µM* | -4%
O=C(CNC(=O)c1ccc(-c2cnc3ccccc3c2)cc1)NCC(F)(F)F | . | -17% | . | -30% | . | .
CN1CCC2(C1)CN(CC1CC1)c1ccc(C(=O)NC3CCC3)cc12 (stereo not given) | 8%[87.6 µM] | ? | -13%[87.6 µM] | ? | i | -3%[70.6 µM]
O=C1Nc2ccc(-c3cccc(C(F)(F)F)c3)cc2C(=O)N2CCN(C(=O)c3ccco3)C[C@@H]12 | -27% | ? | -30% | 40µM* | i | -19%
CC1(C)[C@H](Cc2cc(COc3ccccc3)on2)C[C@@H]1NC(=O)NCc1ccccc1 | -29%[87.6 µM] | ? | -21%[87.6 µM] | 63µM* | i | ?
O=C(NC1CC1)C1CCCN(c2nccc(Nc3ccccc3F)n2)C1 (stereo not given) | -11%[12.5 µM] | 89µM* | -19%[87.6 µM] | ? | . | .
CCCc1nnc(C[C@@H]2C[C@@H](C(C)C)[C@H](CN3CCC(O)CC3)C=C2C)o1 | -10%[87.6 µM] | -1%[174 µM] | 7%[87.6 µM] | 4%[172 µM] | i | 3%[70.6 µM]
Cc1cc(C)cc(-c2ccc(CN3CCCC(NC(=O)c4ccncc4)C3)cc2)c1 (stereo not given) | -17% | 25µM* | ? | 28µM* | . | .
O=C(C1CCCC1)N1CCC(C(=O)N2CCC(c3ccccc3)CC2)CC1 | 3% | ? | 8% | ? | . | .
CCn1ccc2oc(C)c(C(=O)N3CCN(c4ccc(OC)cc4)CC3)c2c1=O | 7% | i | 18% | -18% | i | 4%
COc1cccc(-c2nccc3c(=O)cc(N(C)C)oc23)c1 | 0%[87.6 µM] | 71µM* | -3%[87.6 µM] | -1%[230 µM] | i | -5%[70.6 µM]
COCc1nnc(C2CC3(CCN(C(=O)c4ccc(OC)nc4)CC3)CN2C)o1 (stereo not given) | 3% | -7% | -4% | i | . | .
Cn1ncc2c(C(=O)NCC3CCCCCC3)cc(-c3ccccc3F)nc21 | . | ? | . | 32µM* | . | .
Cc1ccc(C2Cn3nnc(C(=O)N4CCN(C(=O)c5ccccc5F)CC4)c3CO2)cc1 (stereo not given) | 10% | -21% | -6% | ? | i | ?
CCn1cc(S(=O)(=O)N2CCC(Oc3ccc(-c4noc(C5CC5)n4)cc3)C2)cn1 (stereo not given) | ? | ? | 13% | ? | . | .
C/C(=C\CO[C@@H]1O[C@H](CO[C@H]2OC[C@](O)(CO)[C@H]2O)[C@@H](O)[C@H](O)[C@H]1O)C(C)(C)O | 0%[23.9 µM] | . | . | . | . | .
CC1(C)[C@H]2CC[C@@H](CN[S+](=O)([O-])c3ccccc3)[C@@H]1C2 | 1%[87.6 µM] | ? | -29%[87.6 µM] | 79µM* | i | -26%[70.6 µM]
CC1(C)[C@H]2CC[C@@H](CNC(=O)c3ccccc3Cl)[C@@H]1C2 | 2%[87.6 µM] | ? | -9%[87.6 µM] | ? | i | -16%[70.6 µM]
CCOc1ccc(CC(=O)N2CCC3(CC2)N=C(c2ccc(Cl)cc2)NO3)cc1 | 8% | ? | 6% | ? | i | ?
O=C(NCc1ccncc1)c1nc2c(o1)CCN(Cc1ccccc1)CC2 | 6%[87.6 µM] | -26%[138 µM] | 3%[87.6 µM] | ? | i | -24%[70.6 µM]
Oc1ccccc1CN1CCOC[C@H]1c1ncc(-c2ccc(F)cc2)[nH]1 | -6%[87.6 µM] | -29%[138 µM] | 24%[87.6 µM] | ? | i | -24%[70.6 µM]
CS(=O)(=O)N(C1CC1)C1CCOC2(CCN(C(=O)COc3ccccc3)CC2)C1 (stereo not given) | -6% | -7% | 6% | -3% | i | -2%
SMILES | HEK293 viab | 3T3 cytotox | SNCA expr inh | HEK cytotox | FLuc inh | NPR1 antag
Cc1ccc(CNC(=O)CN2CCCN(Cc3ccc(F)cc3)S2(=O)=O)cc1 | -9% | . | -15% | . | . | .
CN1CC[C@H]2CN(C(=O)CCCc3ccccc3)C[C@@]2(C(=O)O)C1 | 0% | -3% | 15% | 3% | i | 0%
CN1C[C@@H](NC(=O)CCC(=O)O)C[C@H]1c1nc(-c2ccc3ccccc3c2)no1 | 6%[87.6 µM] | -30%[174 µM] | 40%[87.6 µM] | -6%[172 µM] | 32µM* | 1%[70.6 µM]
COc1ccc(CCC(=O)N2CCC(Cc3nncn3-c3ccccc3)C2)cc1 (stereo not given) | -14% | -16% | -25% | -6% | . | .
CC(=O)Nc1ccc([C@H]2OCC(=O)N(Cc3ccc(F)cc3)[C@@H]2CO)cc1 | 7%[87.6 µM] | 2%[174 µM] | 11%[87.6 µM] | 4%[172 µM] | i | 1%[70.6 µM]
Fc1cccc(CN2CCNc3cc(Nc4ccccc4)ncc3C2)c1 | ? | 45µM* | 32%[87.6 µM] | 40µM* | 32µM* | -22%[70.6 µM]
Cc1cccc(-c2noc(CCC(=O)N3CCC(C)(c4noc(C)n4)CC3)n2)c1 | 6% | ? | ? | 45µM* | i | -12%
Cc1ccc(Nc2ccnc(N3CCC(C(=O)NC4CC4)CC3)n2)cc1 | -5%[12.5 µM] | 35µM* | 33%[87.6 µM] | ? | . | .
CN(C)c1cccc(C(=O)NC2CCN(c3cnn(C)c(=O)c3)CC2)c1 | 4% | -6% | 218% | i | 25µM* | 3%
CC(C)C[C@H](CO)NC(=O)C[C@@H]1c2nc(NC(=O)C(C)(C)C)sc2C[C@@H]2[C@](C)(CO)[C@H](O)CC[C@]21C | -22% | -19% | ? | -25% | i | -1%
O=C(C1CN(c2ccc(Cl)cc2)C(=O)N1)N1CCN(Cc2ccccc2)CC1 (stereo not given) | -23% | ? | ? | 25µM* | i | 0%
COc1ccc(CNc2ncnc3c2c(-c2ccccc2)cn3-c2cccc(C)c2)cc1 | -3% | . | ? | . | . | .
O=c1[nH]c(N2CCOCC2)nc2c1CCN(Cc1ccc(F)cc1Cl)CC2 | 3% | -6% | 3% | -16% | i | 5%
CC(C)c1nn(C)c2c1C(c1cccc3c1OC(C)(C)C3)CC(=O)N2 (stereo not given) | -15% | ? | -20% | ? | i | -1%
COc1ccc(Cl)cc1C(=O)N1CCCN(c2cc(-c3ccc(Br)cc3)[nH]n2)CC1 | -16% | 32µM* | ? | 35µM* | i | ?
